Among the data in PubChem BioAssay (Tox21) are Potency values, retold here.

Several values for one entry are separate records, joined by “and”; a condition that tells them apart may be missing. Equal entries are not always repeated. Records with an inconclusive call do not appear. Where a structure was tested more than once in an assay, its records may differ in their call. Activity calls are given as the source filed them. Unless noted, calls come from the whole dose curve.

A short description of experiment [1]: Nuclear factor erythroid 2-related factor 2/antioxidant responsive element (Nrf2/ARE) small molecule agonists: qHTS cell viability counter screen in human keratinocytes (AID 1919968; active = well fitted curve in the direction sought with a large enough effect in the repeat runs; an effect the other way counts as inactive or inconclusive; note: nearly all actives have a fitted effect of over 55% in size; note: potency is the fitted concentration of half-maximal effect). The essentials:
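Fluorescence read-out from CellTiter-Fluor after 1 h at 37 C. Wells held HaCaT-derived ARE-luciferase reporter cells (1,500/well) treated 23 h with DMSO-dissolved compounds. Run in the same wells as the luciferase agonist read.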
(In general: Quantitative high-throughput screening tests each substance at several concentrations.)

Experiment [2] can be described thus: Nuclear factor erythroid 2-related factor 2/antioxidant responsive element (Nrf2/ARE) small molecule agonists: luciferase reporter gene qHTS assay in human keratinocytes (AID 1919969; note: nearly all actives have a fitted effect of over 35% in size; note: potency is the fitted concentration of half-maximal effect). (In general: Reporter assays use an easily measured gene product as a stand-in for the process of interest.)
Experiment [3] deals with Gonadotropin-releasing hormone receptor (Homo sapiens) (UniProt P30968). The experiment can be described thus: Human gonadotropin-releasing hormone receptor (GnRHR) small molecule agonists, calcium flux assay in GnRHR-HEK293 cells (AID 1920063). Note: nearly all actives have a fitted effect of over 35% in size. The procedure, abridged: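 Calcium-dye fluorescence, Ex/Em=480/540, recorded every 1 sec over 3 min after compound addition to GnRHR-HEK293 cells. Cells had been seeded 18 hours earlier and dye-loaded for 1 hour at 37 C. Fifteen concentrations, triplicates.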
Gonadotropin-releasing hormone receptor (Homo sapiens), sequence (P30968 whole entry, looked up): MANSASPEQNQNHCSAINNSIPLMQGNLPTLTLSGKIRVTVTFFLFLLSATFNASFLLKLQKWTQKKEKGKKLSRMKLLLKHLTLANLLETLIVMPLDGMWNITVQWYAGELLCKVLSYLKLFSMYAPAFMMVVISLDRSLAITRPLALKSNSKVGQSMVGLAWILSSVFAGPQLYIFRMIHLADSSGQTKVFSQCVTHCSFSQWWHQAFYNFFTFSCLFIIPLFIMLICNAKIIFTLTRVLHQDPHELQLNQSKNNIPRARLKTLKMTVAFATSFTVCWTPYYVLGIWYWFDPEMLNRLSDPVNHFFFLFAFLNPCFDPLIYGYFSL

In experiment [4] the target is KiSS-1 receptor (Homo sapiens) (UniProt Q969F8). The experiment can be described thus: Human kisspeptin (KISS1R) small molecule agonists, calcium flux assay in KISS1R-HEK293 cells (AID 1920064; active = well fitted curve in the direction sought with a large enough effect in the repeat runs; an effect the other way counts as inactive or inconclusive). The essentials: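 Calcium flux read-out: kinetic fluorescence at Ex/Em=480/540, 1 s intervals over 3 min, after pin-tool compound addition to dye-loaded KISS1R-HEK293 cells. Fifteen concentrations, triplicates.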
KiSS-1 receptor (Homo sapiens), sequence (Q969F8 whole entry, looked up): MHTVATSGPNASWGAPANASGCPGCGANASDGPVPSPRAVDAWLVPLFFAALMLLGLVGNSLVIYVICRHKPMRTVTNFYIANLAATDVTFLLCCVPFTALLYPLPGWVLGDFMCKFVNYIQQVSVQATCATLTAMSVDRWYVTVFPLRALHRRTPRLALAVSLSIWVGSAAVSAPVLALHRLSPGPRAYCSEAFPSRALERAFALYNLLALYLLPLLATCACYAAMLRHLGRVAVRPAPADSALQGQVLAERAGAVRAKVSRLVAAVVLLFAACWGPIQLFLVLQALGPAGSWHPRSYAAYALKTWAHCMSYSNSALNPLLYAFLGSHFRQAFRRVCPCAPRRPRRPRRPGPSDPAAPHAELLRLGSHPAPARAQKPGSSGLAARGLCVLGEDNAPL
In general terms: Calcium flux is commonly read through the fluorescence of an indicator in the cells.

Experiment [5] is described as follows: G protein-coupled receptor (GPCR) small molecule agonists, calcium flux assay: HEK293 wild type cell line counter screen (AID 1920065). The essentials: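 Agonist mode; 18 h seeding at 37 C, 1 h dye load at 37 C; compounds pinned from DMSO, ATP as positive control; kinetic fluorescence 480/540 nm, 3 min, 1 s reads; 15 concentrations, triplicate.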
Experiment [6] is described as follows: p53 small molecule agonists, cell-based qHTS assay with human liver microsomes (AID 1963577). The procedure, abridged:
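p53RE-bla cells, 4,000/well, compound added after 5 h, with human liver microsomes 0.5 mg/mL and NADPH 0.5 mg/mL final; 16 h at 37 C, then LiveBLAzer 2 h RT, fluorescence.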

Experiment [7] can be described thus: p53 small molecule agonists, cell-based qHTS assay with rat liver microsomes (AID 1963578). The essentials:
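p53RE-bla cells, 4,000/well, pre-incubated 5 h, then given compounds plus rat liver microsomes (0.5 mg/mL final) and NADPH (0.5 mg/mL final). Incubation 16 h at 37 C; beta-lactamase reporter read by LiveBLAzer fluorescence after 2 h at room temperature.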

The nature of experiment [8]: p53 small molecule agonists, cell-based qHTS assay with human liver microsomes: qHTS cell viability counter screen (AID 1963579). Note: nearly all actives have a fitted effect of over 45% in size. Note: potency is the fitted concentration of half-maximal effect. The procedure, abridged:
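p53RE-bla cells, 4,000/well, dosed 5 hours after plating, with human liver microsomes (0.5 mg/mL final) plus NADPH (0.5 mg/mL final), 16 hours at 37 C. Viability read as CellTiter-Glo luminescence after 30 min at room temperature.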

Experiment [9] in a line: p53 small molecule agonists, cell-based qHTS assay with rat liver microsomes: qHTS cell viability counter screen (AID 1963580). Note: nearly all actives have a fitted effect of over 45% in size. The procedure, abridged:
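Cytotoxicity counter screen: intracellular ATP read by CellTiter-Glo luminescence in the p53 reporter wells. HCT-116 p53RE-bla cells were treated for 16 h at 37 C alongside rat liver microsomes and NADPH, each 0.5 mg/mL final.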

The nature of experiment [10]: p53 small molecule agonists, cell-based qHTS assay: qHTS cell viability counter screen (AID 1963581). Note: nearly all actives have a fitted effect of over 45% in size. The essentials: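 Cytotoxicity read-out: ATP-based luminescence (CellTiter-Glo, 30 min RT) measured in the same wells as the p53 reporter assay, HCT-116 p53RE-bla cells, 16 h compound exposure at 37 C.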
Experiment [11] can be described thus: p53 small molecule agonists, cell-based qHTS assay (AID 1963582; active = well fitted activation curve with a large enough effect in the signal ratio in the repeat runs, not every such curve was filed as active; the % refers to the signal ratio). The essentials: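 Fluorescence intensity read-out of a beta-lactamase reporter under a p53 response element. Cells were exposed to DMSO-dissolved compounds for 16 h at 37 C, then developed with FRET substrate for 2 h at RT.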
Experiment [12] concerns the target 5-hydroxytryptamine receptor 2A (Homo sapiens) (UniProt P28223). As to the kind of experiment: 5-hydroxytryptamine receptor 2A (HTR2A) small molecule agonists, cell-based qHTS assay (AID 1963587). Note: nearly all actives have a fitted effect of over 30% in size. The procedure, abridged: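 Kinetic calcium-flux fluorescence (2 min, 1 sec intervals) after compound addition in agonist mode. HTR2A-CHO cells were cultured 18 h, then dye-loaded 1 h at 37 C.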

In experiment [13] the target is Muscarinic acetylcholine receptor M1 (Homo sapiens) (UniProt P11229). The experiment can be described thus: Cholinergic receptor muscarinic 1 (CHRM1) small molecule antagonists, cell-based qHTS assay (AID 1963588). Note: nearly all actives have a fitted effect of over 40% in size. The procedure, abridged:
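Compounds were tested at 15 concentrations in three independent runs. Dye-loaded CHRM1-CHO cells were exposed 5 min at room temperature before stimulation by acetylcholine added at 50nM. Intracellular calcium was read kinetically on FDSS for 3 min.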

The target is the same in experiment [14]. The experiment can be described thus: Cholinergic receptor muscarinic 1 (CHRM1) small molecule agonists, cell-based qHTS assay (AID 1963589). Note: nearly all actives have a fitted effect of over 35% in size. The essentials: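 Calcium flux read-out: kinetic fluorescence at 1 sec intervals after pin-tool compound addition to dye-loaded CHRM1-CHO cells (human M1). Agonist mode; 15 concentrations tested in triplicate independent runs.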

A short description of experiment [15]: cAMP Responsive Elements (CRE) small molecule agonists, cell-based qHTS assay (AID 1963590). The essentials: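 Beta-lactamase reporter readout: LiveBLAzer B/G FRET substrate, 2 h at room temperature, added after 3 h compound treatment of CRE-bla HEK 293T cells at 37 C/5% CO2.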
A short description of experiment [16]: cAMP Responsive Elements (CRE) small molecule antagonists, cell-based qHTS assay (AID 1963591; active = well fitted inhibition curve with a large enough effect in the signal ratio in the repeat runs, not every such curve was filed as active; the % refers to the signal ratio). The procedure, abridged: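 HEK293T CRE-bla; 18 h preincubation; compound pin-transfer; NKH477 0.25 uM final, 3 h, 37 C; LiveBLAzer FRET substrate 2 h RT.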
Experiment [17] addresses Beta-2 adrenergic receptor (Homo sapiens) (UniProt P07550). The experiment can be described thus: Adrenergic beta2 receptor (ADRB2) small molecule antagonists, cell-based qHTS assay (AID 1963592). Note: series mostly up to about 92 µM; nearly all actives have a fitted effect of over 50% in size. The essentials:
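Assay format: CHO-ADRB2 cells, 18-20hr seeding at 37C/5% CO2, then compound plus 1nM isoproterenol agonist mix for 0.5hr RT. Homogeneous time-resolved fluorescence cAMP detection after 1hr, expressed as 665/615 nm ratio.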

For experiment [18], the target named is D(2) dopamine receptor (Homo sapiens) (UniProt P14416). As to the kind of experiment: Dopamine D2 receptor (DRD2) small molecule agonists, cell-based qHTS assay (AID 1963594). Note: nearly all actives have a fitted effect of over 35% in size. The essentials: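 cAMP accumulation in DRD2-HEK293 cells measured by HTRF after 1 h detection; compounds added 10 min before NKH477 (200nM […]) forskolin-analogue stimulation, 30 min at room temperature, with Ro20-1724 present at 0.1 mM final.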
D(2) dopamine receptor (Homo sapiens), sequence (P14416 whole entry, looked up): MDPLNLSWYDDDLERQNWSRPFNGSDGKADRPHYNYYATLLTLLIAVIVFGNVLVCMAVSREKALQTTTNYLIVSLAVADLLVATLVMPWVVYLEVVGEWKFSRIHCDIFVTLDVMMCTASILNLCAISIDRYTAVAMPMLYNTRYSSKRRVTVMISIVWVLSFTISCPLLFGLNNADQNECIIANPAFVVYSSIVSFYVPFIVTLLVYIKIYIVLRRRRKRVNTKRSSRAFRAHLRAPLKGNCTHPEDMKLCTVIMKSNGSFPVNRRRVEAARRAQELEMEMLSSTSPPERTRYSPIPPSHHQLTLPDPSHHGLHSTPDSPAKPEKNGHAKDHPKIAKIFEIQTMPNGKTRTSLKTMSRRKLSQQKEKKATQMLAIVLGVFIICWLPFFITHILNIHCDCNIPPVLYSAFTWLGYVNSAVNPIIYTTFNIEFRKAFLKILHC

Experiment [19] shares this target. The experiment can be described thus: Dopamine D2 receptor (DRD2) small molecule antagonists, cell-based qHTS assay (AID 1963595; active = well fitted inhibition curve with a large enough effect in the signal ratio in the repeat runs, with a control signal flat; the % refers to the signal ratio). The procedure, abridged:
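Antagonism was scored as restored cAMP in HEK293-DRD2 cells. These cells were stimulated with 200 nM NKH477 and 12 nM quinpirole for 30 min at room temperature, in the presence of 0.1 mM Ro20-1724.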

Experiment [20] addresses 5-hydroxytryptamine receptor 2A (Homo sapiens) (UniProt P28223). The experiment can be described thus: 5-hydroxytryptamine receptor 2A (HTR2A) small molecule antagonists, cell-based qHTS assay (AID 1963586). Note: nearly all actives have a fitted effect of over 45% in size. The essentials: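 CHO cells stably expressing human HTR2A were plated for 18 h at 37 C, then loaded with calcium dye for 1 h. Compounds were preincubated 5 min at room temperature before DOI (4 nM solution) was added. Kinetic fluorescence was read for 3 min.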

Beta-2 adrenergic receptor (Homo sapiens), sequence (P07550 whole entry, looked up): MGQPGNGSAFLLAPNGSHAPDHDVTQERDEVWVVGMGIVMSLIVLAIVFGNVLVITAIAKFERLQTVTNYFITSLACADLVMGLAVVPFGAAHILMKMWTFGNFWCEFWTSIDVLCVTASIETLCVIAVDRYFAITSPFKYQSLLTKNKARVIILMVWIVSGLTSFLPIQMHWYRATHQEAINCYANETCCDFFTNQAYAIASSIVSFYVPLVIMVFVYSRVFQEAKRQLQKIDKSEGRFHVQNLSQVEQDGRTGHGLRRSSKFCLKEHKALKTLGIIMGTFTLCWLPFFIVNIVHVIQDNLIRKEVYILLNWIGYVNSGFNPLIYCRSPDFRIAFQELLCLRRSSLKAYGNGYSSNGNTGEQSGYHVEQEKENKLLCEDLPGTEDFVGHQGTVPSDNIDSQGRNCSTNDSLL
5-hydroxytryptamine receptor 2A (Homo sapiens), sequence (P28223 whole entry, looked up): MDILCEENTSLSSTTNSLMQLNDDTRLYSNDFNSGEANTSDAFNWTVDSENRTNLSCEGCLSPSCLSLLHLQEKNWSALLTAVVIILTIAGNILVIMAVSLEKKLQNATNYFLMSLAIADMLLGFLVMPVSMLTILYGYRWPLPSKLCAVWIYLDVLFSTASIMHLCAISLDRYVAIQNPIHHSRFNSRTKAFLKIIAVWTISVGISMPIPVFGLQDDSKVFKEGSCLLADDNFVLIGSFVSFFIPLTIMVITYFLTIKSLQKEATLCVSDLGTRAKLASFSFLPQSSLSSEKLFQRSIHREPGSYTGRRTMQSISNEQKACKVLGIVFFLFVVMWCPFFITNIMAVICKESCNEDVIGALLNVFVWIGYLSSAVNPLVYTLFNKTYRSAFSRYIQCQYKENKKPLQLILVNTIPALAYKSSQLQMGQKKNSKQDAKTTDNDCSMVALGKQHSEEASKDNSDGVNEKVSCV
Muscarinic acetylcholine receptor M1 (Homo sapiens), sequence (P11229 whole entry, looked up): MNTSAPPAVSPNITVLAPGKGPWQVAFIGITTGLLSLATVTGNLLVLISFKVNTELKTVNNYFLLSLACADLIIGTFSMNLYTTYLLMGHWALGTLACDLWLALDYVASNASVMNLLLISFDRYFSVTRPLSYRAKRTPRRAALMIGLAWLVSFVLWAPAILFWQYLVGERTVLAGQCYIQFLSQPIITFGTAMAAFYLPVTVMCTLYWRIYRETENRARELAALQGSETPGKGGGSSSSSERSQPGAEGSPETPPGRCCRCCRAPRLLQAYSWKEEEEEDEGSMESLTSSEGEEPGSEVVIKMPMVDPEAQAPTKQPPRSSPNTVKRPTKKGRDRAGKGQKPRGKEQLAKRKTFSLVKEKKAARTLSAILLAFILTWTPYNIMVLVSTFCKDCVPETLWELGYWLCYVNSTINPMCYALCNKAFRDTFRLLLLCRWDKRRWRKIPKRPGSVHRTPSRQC

For the compound `FC(F)(F)C(F)(F)C(F)(F)C(F)(F)C(F)(F)C(F)(F)CCI`, the Potency entry in experiment [1], in experiment [2], in [3], in experiment [4], in experiment [5] and in experiment [6] was “inactive” in each case. Also, the Potency entry in experiment [7], in experiment [8], in [9], in [10], in experiment [11] and in experiment [12] was “inactive” throughout. The Potency entry in [13], in [14], in experiment [15], in [16], in experiment [17] and in experiment [18] was “inactive” each time. Also, the Potency result in experiment [19] was “inactive”.

On to `CCCCCCCC/C=C\CCCCCCCC(N)=O`, for which the Potency result in [1], in experiment [2], in experiment [3], in experiment [4], in experiment [5] and in experiment [6] was “inactive” in each case. Further, the Potency entry in [7], in experiment [8], in experiment [9], in experiment [10], in experiment [11] and in experiment [12] was “inactive” in each case. Further, the Potency entry in experiment [13], in experiment [14], in [15], in experiment [16], in experiment [18] and in [19] was “inactive” throughout.

Turning to `O=C(O)c1cc(=O)c2c(OCC(O)COc3cccc4oc(C(=O)O)cc(=O)c34)cccc2o1`, the Potency result in experiment [1], in [2], in experiment [3], in [4], in experiment [5] and in [6] was “inactive” throughout. Moreover, the Potency entry in experiment [7], in experiment [8], in experiment [9], in experiment [10], in experiment [11] and in [15] was “inactive” each time. The Potency result in experiment [16] and in experiment [19] was “inactive” in each case.

`C[Si](C)(C)Cl`: the Potency entry in experiment [1], in experiment [2], in [3], in experiment [4], in [5] and in experiment [6] was “inactive” throughout. Also, the Potency entry in [7], in experiment [8], in experiment [9], in experiment [10], in experiment [11] and in experiment [12] was “inactive” throughout. Besides, the Potency entry in [13], in experiment [14], in [16], in experiment [17] and in experiment [18] was “inactive” in each case.

Consider `COC(=O)c1cc(Cl)ccc1NS(=O)(=O)C(F)(F)F`, for which the Potency entry in experiment [1], in [2], in experiment [3], in experiment [4], in experiment [5] and in experiment [6] was “inactive” each time. The Potency entry in [7], in experiment [8], in [9], in experiment [10], in [20] and in [12] was “inactive” in each case. The Potency entry in experiment [13], in experiment [14], in experiment [15], in experiment [16], in experiment [17] and in experiment [18] was “inactive” throughout. Further, the Potency entry in experiment [19] is “inactive”.

On to `COc1ccccc1N=Nc1c(S(=O)(=O)O)cc2cc(S(=O)(=O)O)cc(NC(C)=O)c2c1O`, for which the Potency in experiment [1] was 40.7 µM (active). Moreover, the Potency entry in experiment [2], in [3], in [4], in [5], in [6] and in [7] was “inactive” each time. Moreover, the Potency result in experiment [8], in experiment [9], in experiment [10], in [11], in [12] and in [14] was “inactive” throughout. Also, the Potency entry in [15] and in experiment [16] was “inactive” each time.

As to `c1ccc(Nc2cccc3ccccc23)cc1`, the Potency in experiment [1] was 61.9 µM (active); in experiment [2], “inactive and 68.6 µM (active)”; in [8], 46.4 µM (active). Besides, the Potency result in experiment [3], in experiment [4], in experiment [5], in experiment [6], in experiment [7] and in experiment [9] was “inactive” throughout. Besides, the Potency entry in [10], in [11], in experiment [12], in experiment [13], in experiment [14] and in experiment [17] was “inactive” each time. The Potency result in [18] and in [19] was “inactive” each time.
